Experiment [1] is described as follows: yeast TOR pathway RPL19A-GFP modulators, primary screen, cell-based, S. cerevisiae, multiplex flow cytometry (AID 1862; in the data active = percent of DMSO control GFP below about 86%;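 also: lower values mimic rapamycin by blocking the RPL19A rise seen in DMSO cells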). As to conditions: S. cerevisiae RPL19A-GFP strain, flow cytometry fluorescence, 3 h; at 10 µM; stronger effect = lower value. (In general: In flow cytometry, cells or beads pass a laser one at a time.)
The nature of experiment [2]: modulators of MEP2-GFP levels in yeast, primary screen, S. cerevisiae, multiplex flow cytometry (AID 1867;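 active = GFP response, as percent of the DMSO control, above the screen-wide mean plus 3 SD, about 139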;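 also: median GFP channel fluorescence of barcode-gated MEP2-GFP cells measured by flow cytometry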). Particulars: S. cerevisiae MEP2-GFP strain, 3 h, at 10 µM, stronger effect = higher value, 100% means same as DMSO wells.
Experiment [3] in a line: modulators of CIT2-GFP expression in yeast, primary screen, S. cerevisiae, GFP fusion, multiplex flow cytometry (AID 1870;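 active = percent response above a set limit, the screen-wide mean plus 3 SD, cut at about 130% in these data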;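 also: barcoded CIT2-GFP strain pooled with four other GFP strains with rapamycin as positive control; median GFP fluorescence per well over plate mean of DMSO wells so 100% = DMSO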). As to conditions: 3 h, at 10 µM, stronger effect = higher value.
Experiment [4] is described as follows: modulators of LAP4-GFP expression in yeast, primary screen, S. cerevisiae, multiplex flow cytometry (AID 1873). Particulars: 3 h, at 10 µM, stronger effect = higher value.
A short description of experiment [5]: modulators of AGP1-GFP expression in yeast TOR pathway, primary screen, cell-based, multiplex flow cytometry, S. cerevisiae (AID 1887;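 active = GFP signal above the screen-wide mean plus 3 SD, that is over about 124.5% of the solvent control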;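 also: AGP1-GFP fusion strain of S. cerevisiae within a five-strain barcoded multiplex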). Particulars: 3 h, at 10 µM, stronger effect = higher value.
A short description of experiment [6]: inhibitors of CD8+ T cell-vesicle binding, pilot screen, LFA-1/ICAM-1 modulator project, MLPCN validation set, flow cytometry (AID 2523;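 active = response below a set limit, under 55% cells CD8-positive and vesicle-bound, and CD8 cells' 90th-percentile brightness under 279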;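 as to vesicle binding response: mean PE anti-B7-1 fluorescence of CD8+ cells relative to row control; 100% = QL9-loaded vesicles with DMSO vehicle in the same plate row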). As to conditions: 2C mouse CD8+ T cells, at 7 µM, stronger effect = lower value; double positive events: measured here: CD8+/vesicle+ event percentage.
For experiment [7], the target named is Integrin beta-1 (Homo sapiens) + Integrin alpha-4 (Homo sapiens) (UniProt P13612+P05556). In words: inhibition of HUTS-21 binding to VLA-4, pilot screen, VLA-4 allosteric modulator project, U937 cells, HUTS-21 mAb, flow cytometry, validation set (AID 2674;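 active = inhibition above 50%, about 3 SD of the validation set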;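 also: antibody binding induced by the VLA-4 ligand LDV present at three times its Kd; 0% = LDV ligand with antibody and no compound and 100% = antibody without LDV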). As to conditions: HUTS-21 LIBS mAb binding, at 6.7 µM, stronger effect = higher value, binding induced by LDV ligand.

Experiment [8] in a line: superoxide lowering in aged yeast cells, pilot screen, validation compound set (AID 2706;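 active = superoxide response below 65% of plate, a cut near 3 SD across the whole screen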;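 also: yeast exposed to compound for one week at 30 degrees C before staining; 100% = mean of all compound wells on the same plate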). Particulars: S. cerevisiae aging, superoxide DHE fluorescence; at 10 µM; stronger effect = lower value.
The target in experiment [9] is Beta-adrenergic receptor kinase 1 (Homo sapiens) (UniProt P25098). Description: GRK2 binders displacing RNA aptamer, biochemical, validation, human GRK2, bead flow cytometry (AID 488806;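 active = aptamer binding inhibition above 30%, about 3 SD of noise from non-fluorescent compounds; inactive = inhibition at or below 30%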). As to conditions: bead-bound GRK2, FAM-aptamer displacement, at 10 µM, stronger effect = higher value.
The target of experiment [10] is Beta-2 adrenergic receptor (Homo sapiens) (UniProt P07550). Description: beta2AR agonists driving receptor internalization, pilot screen, cell-based, FAP fluorogen, flow cytometry, validation set (AID 504459;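 active = percent response above 42, roughly 3 SD of non-fluorescent test compounds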;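 also: agonist-driven loss of surface beta2AR via internalization measured by FAP dye flow cytometry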). Particulars: Am2.2-beta2AR cells, FAP surface receptor flow cytometry; at 10 µM; stronger effect = higher value.
The target in experiment [11] is AP-2 complex subunit beta (Homo sapiens) (UniProt P63010). In words: inhibitors of arrestin peptide binding to AP2, pilot screen, biochemical, validation set, GST-AP2 beads, flow cytometry (AID 504541;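 active = inhibition above 54%, about 3 SD of non-fluorescent compounds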;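 also: AP2 carries R879A mutation and is captured from E. coli lysate; bead-bound FITC arrestin peptide fluorescence measuring arrestin peptide binding to AP2; 0% = DMSO wells and 100% = excess unlabeled arrestin peptide control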). As to conditions: FITC arrestin peptide, at 10 µM, stronger effect = higher value, AP2 beta2 appendage fragment, R879A mutant.
Experiment [12] is described as follows: yeast V-ATPase proton transport modulators, S. cerevisiae, pHLuorin, HTS validation (AID 504600; in the data active = response above about 15%;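 also: plate controls were DMSO for no effect and reference compound for full effect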). Particulars: S. cerevisiae pHLuorin cytosolic pH, at 10 µM, stronger effect = higher value.
In experiment [13] the test system is anti-desmoglein-3 scFv antibody binding to human DSG3. Description: inhibitors of anti-DSG3 scFv binding to DSG3, pilot screen, biochemical, validation compound set, bead-based, flow cytometry (AID 588368;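 active = binding below the plate cutoff, the plate median minus 3 SD, with a reading above zero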;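 also: signal is the median channel fluorescence of bead-bound GFP antibody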). As to conditions: Protein G beads, DSG3-Fc, scFv-GFP binding, at 10 µM, stronger effect = lower value.
A short description of experiment [14]: inhibitors of fungal efflux pumps CDR1, CDR2, MDR1, pilot screen, validation compound set, multiplex, phenotypic (AID 588506;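 active = efflux inhibition above 0.42, the validation set average plus 4 SD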;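 also: Nile Red retained in cells so higher fluorescence means more efflux inhibition; 0 = negative control wells and 1 = enniatin B 25 µM full block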). As to conditions: S. cerevisiae pump-expressing triplex, Nile Red efflux flow cytometry; at 10 µM; stronger effect = higher value; the pumps come from Candida albicans.
In experiment [15] the target is ATP-binding cassette sub-family B member 6 (Homo sapiens) (UniProt Q9NP58). Description: ABCB6 transporter inhibitors, pilot screen, K562-ABCB6 cells, flow cytometry, validation set (AID 588550;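 active = inhibition above the screen-wide mean plus 3 SD, about 51%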;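 also: 0% = DMSO wells and 100% = benzethonium chloride 70 µM positive control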). As to conditions: K562-ABCB6 porphyrin accumulation, 1 h, at 10 µM, stronger effect = higher value.
A short description of experiment [16]: promoters of myeloid differentiation in arrested cells, primary screen, cell-based, GFP/MAC1 double positive, flow cytometry, validation set (AID 588685;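 active = differentiation response of at least 50%, scaled between solvent and reference control, from cells with both markers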;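 also: compound exposure lasts four days before antibody staining and flow analysis; 0% = DMSO wells and 100% = 5 µM fulvestrant positive control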). As to conditions: ER-HoxA9 marrow cells, stronger effect = higher value, normalized: vehicle 0, fulvestrant 100.

Results filed as inconclusive are left out. The source made the active and inactive calls.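 The calls were made as follows, unless noted: active = GFP signal, as percent of the solvent control, above the screen mean plus 3 SD, about 149; inconclusive = no reading because the compound's own fluorescence upset strain identification; inactive = the rest.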

Beta-2 adrenergic receptor (Homo sapiens), sequence (P07550 whole entry, looked up): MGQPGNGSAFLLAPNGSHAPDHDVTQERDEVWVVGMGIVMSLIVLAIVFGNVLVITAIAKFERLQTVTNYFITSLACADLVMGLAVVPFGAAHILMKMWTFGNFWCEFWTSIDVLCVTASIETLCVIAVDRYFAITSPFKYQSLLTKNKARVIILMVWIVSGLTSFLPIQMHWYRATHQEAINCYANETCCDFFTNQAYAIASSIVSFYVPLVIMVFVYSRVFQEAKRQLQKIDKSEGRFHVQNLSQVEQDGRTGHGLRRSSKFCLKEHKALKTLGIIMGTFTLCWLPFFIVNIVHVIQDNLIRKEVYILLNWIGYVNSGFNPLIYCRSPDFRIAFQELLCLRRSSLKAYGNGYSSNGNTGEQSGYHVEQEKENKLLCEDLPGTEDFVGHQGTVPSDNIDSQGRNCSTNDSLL
Integrin beta-1 (Homo sapiens) + Integrin alpha-4 (Homo sapiens), sequence (P05556 whole entry, looked up): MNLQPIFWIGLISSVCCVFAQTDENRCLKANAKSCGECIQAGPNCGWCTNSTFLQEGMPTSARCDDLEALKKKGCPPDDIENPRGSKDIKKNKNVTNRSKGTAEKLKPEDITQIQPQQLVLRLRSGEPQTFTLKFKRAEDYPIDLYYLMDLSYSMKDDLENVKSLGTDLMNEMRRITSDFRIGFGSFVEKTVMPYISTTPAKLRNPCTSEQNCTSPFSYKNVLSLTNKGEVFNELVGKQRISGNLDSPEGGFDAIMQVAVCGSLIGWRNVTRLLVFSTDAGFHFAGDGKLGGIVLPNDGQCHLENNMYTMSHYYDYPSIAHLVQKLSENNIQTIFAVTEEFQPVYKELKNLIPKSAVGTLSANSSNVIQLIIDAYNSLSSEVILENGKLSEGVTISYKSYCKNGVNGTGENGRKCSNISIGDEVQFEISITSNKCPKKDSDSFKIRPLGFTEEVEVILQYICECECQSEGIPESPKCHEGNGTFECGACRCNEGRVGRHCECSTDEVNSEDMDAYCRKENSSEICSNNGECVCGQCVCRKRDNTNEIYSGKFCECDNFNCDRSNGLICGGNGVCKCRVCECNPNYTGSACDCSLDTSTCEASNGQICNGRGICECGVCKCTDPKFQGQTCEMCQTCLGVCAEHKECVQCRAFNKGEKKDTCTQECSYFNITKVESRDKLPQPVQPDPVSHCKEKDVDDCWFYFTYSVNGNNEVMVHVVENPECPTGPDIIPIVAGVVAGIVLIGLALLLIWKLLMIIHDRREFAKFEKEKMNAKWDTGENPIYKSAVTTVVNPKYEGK
Integrin beta-1 (Homo sapiens) + Integrin alpha-4 (Homo sapiens), sequence (P13612 whole entry, looked up): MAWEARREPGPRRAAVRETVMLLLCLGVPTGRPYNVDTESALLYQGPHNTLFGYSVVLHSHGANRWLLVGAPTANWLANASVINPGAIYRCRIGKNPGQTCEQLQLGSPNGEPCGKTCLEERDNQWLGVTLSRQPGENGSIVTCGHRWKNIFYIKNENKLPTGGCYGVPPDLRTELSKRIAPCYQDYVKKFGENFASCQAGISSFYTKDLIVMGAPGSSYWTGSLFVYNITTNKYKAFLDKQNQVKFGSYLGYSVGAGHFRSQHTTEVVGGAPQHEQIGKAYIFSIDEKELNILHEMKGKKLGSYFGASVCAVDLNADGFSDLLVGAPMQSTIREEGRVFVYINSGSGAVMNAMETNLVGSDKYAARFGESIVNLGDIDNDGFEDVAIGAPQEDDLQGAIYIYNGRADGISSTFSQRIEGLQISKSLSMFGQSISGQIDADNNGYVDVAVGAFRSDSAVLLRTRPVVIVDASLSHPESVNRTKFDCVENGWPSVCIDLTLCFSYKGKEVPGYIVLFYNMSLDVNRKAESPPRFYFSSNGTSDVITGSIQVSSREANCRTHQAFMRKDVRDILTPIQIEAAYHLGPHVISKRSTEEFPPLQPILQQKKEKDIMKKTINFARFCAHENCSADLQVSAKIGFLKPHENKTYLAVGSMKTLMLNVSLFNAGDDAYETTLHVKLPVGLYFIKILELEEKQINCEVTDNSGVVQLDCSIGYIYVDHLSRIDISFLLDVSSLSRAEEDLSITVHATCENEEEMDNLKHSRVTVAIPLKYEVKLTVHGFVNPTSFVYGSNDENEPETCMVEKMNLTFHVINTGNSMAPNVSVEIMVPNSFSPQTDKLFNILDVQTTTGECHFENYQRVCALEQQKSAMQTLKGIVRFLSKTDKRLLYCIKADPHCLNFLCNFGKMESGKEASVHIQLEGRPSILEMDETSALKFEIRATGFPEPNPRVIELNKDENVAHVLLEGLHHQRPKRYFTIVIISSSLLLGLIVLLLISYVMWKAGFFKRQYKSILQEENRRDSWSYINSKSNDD
Beta-adrenergic receptor kinase 1 (Homo sapiens), sequence (P25098 whole entry, looked up): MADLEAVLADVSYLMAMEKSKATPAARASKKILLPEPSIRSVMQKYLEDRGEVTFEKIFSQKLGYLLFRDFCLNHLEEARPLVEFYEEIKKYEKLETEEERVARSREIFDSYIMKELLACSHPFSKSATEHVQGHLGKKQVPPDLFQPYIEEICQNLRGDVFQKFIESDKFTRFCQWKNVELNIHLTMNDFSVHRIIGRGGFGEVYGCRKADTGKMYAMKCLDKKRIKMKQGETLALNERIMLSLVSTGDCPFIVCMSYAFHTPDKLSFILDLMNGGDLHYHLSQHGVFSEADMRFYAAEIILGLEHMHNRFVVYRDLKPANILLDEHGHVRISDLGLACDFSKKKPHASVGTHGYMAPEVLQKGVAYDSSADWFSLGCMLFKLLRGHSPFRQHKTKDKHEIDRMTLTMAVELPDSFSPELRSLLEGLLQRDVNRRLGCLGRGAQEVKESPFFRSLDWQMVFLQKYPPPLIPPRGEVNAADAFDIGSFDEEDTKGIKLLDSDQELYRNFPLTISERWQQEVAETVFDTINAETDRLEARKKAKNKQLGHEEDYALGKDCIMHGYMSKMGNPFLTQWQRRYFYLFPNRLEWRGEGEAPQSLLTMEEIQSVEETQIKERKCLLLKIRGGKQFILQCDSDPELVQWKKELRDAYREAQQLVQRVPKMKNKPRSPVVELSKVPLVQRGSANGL
AP-2 complex subunit beta (Homo sapiens), sequence (P63010 whole entry, looked up, the tested form may be a part, one chain of several): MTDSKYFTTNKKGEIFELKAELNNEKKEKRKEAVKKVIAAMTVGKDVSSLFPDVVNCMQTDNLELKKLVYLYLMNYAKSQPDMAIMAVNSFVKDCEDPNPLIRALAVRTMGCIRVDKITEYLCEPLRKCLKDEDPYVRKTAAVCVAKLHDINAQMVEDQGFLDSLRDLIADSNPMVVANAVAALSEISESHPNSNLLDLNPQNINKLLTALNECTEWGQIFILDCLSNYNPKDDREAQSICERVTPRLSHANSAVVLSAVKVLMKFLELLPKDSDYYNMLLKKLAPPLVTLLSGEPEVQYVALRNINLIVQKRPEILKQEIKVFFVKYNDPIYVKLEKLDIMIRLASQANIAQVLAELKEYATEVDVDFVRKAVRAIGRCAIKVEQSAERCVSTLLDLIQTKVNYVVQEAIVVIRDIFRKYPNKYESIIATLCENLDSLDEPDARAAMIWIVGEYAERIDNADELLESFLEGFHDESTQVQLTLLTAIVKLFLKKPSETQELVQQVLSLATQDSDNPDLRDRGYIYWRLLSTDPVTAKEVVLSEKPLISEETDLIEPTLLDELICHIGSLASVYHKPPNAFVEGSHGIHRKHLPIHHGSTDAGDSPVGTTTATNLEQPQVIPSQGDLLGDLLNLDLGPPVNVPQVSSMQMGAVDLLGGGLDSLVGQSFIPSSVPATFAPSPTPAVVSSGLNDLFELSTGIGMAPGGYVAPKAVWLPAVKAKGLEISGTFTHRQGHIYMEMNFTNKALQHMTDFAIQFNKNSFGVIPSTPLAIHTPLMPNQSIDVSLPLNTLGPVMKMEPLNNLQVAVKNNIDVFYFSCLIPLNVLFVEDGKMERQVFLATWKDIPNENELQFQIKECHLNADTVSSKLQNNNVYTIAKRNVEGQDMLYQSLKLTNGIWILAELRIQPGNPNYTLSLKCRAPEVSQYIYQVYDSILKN
ATP-binding cassette sub-family B member 6 (Homo sapiens), sequence (Q9NP58 whole entry, looked up): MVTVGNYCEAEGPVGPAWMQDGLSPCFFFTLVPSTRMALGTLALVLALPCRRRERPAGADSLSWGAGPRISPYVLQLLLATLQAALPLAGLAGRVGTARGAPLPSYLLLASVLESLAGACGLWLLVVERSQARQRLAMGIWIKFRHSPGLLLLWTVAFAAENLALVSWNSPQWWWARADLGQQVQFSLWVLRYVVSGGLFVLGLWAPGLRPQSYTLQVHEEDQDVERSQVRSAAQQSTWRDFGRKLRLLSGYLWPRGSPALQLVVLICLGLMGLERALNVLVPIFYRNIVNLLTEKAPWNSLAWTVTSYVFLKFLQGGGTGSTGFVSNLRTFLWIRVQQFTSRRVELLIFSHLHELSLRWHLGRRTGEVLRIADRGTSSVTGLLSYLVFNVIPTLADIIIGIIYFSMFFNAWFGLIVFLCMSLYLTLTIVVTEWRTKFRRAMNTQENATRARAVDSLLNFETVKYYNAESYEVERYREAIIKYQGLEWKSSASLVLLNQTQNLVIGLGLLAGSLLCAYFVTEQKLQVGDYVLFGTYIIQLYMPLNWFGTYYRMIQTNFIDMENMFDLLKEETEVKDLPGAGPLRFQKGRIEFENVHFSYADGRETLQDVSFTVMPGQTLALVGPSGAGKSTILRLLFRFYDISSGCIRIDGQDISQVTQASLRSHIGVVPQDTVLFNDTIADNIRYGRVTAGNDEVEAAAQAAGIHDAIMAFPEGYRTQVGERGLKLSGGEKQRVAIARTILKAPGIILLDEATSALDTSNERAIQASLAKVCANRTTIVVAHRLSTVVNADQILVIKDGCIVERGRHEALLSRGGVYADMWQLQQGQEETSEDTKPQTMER

The inhibition is the drop in the measured response relative to a control, in per cent. As for `CC(/C=C1\SC(=O)N(CCCC(=O)O)C1=O)=C\c1ccccc1`, the percent of DMSO control GFP in experiment [1] was 105% (inactive). The GFP response vs DMSO in experiment [2] was 103% (inactive); in experiment [4], 124% (inactive). For the same compound, the percent response of DMSO control in experiment [3] is 99% (inactive). Moreover, in experiment [5], the GFP response, % of DMSO was 99.3% (inactive). Also, in experiment [6], the double positive events amounted to 59.5%. Besides, the vesicle binding response in [6] was 161% (inactive). Also, the inhibition in experiment [7] was 12.5% (inactive); in experiment [11], 37.2% (inactive); in [15], 0% (inactive). Besides, in experiment [8], the superoxide response (% of plate) was 112% (inactive). The aptamer binding inhibition in experiment [9] was 2% (inactive). Moreover, the response in experiment [10] was -6.06% (inactive); in [12] it was -1.36% (inactive). Besides, the binding (% of control) in [13] was 101% (inactive). For the same compound, the efflux inhibition (fraction of control) in experiment [14] is 0 (inactive). The differentiation response in experiment [16] is 12.8% (inactive).
Turning to `CC(C)C(=O)Nc1ccc2c3c(cccc13)CC2`, the percent of DMSO control GFP in [1] is 95% (inactive). Further, the GFP response vs DMSO in experiment [2] was 98.5% (inactive); in [4] it was 124% (inactive). For the same compound, the percent response of DMSO control in experiment [3] was 92% (inactive). Besides, the GFP response, % of DMSO in experiment [5] was 102% (inactive). This compound registered a double positive events in experiment [6] of 62.6%. In [6], the vesicle binding response is 191% (inactive). For the same compound, the values for the inhibition in [7], in [11] and in [15] were 10.5% (inactive), 18.6% (inactive) and 8% (inactive), respectively. Also, the superoxide response (% of plate) in experiment [8] is 99.4% (inactive). For the same compound, the aptamer binding inhibition in [9] is 5% (inactive). For the same compound, the figures for the response in experiment [10] and in [12] were 21.1% (inactive) and -2.45% (inactive), respectively. Besides, in experiment [13], the binding (% of control) is 94.9% (inactive). For the same compound, the efflux inhibition (fraction of control) in experiment [14] is -0.24 (inactive). Further, in [16], the differentiation response is 5.6% (inactive).
For the compound `CCOc1cc2c(cc1OCC)C(c1ccccc1)N(c1ccc(C(=O)O)cc1)C(=O)C2` (stereo not drawn), the percent of DMSO control GFP in experiment [1] is 106% (inactive). Also, the GFP response vs DMSO in [2] was 109% (inactive); in experiment [4], 113% (inactive). Further, the percent response of DMSO control in [3] is 95.5% (inactive). Besides, the GFP response, % of DMSO in experiment [5] was 107% (inactive). The compound further showed a double positive events in experiment [6] of 61.4%. Also, the vesicle binding response in experiment [6] is 151% (inactive). Further, the inhibition in experiment [7] is 11% (inactive); in [11], -11.9% (inactive); in [15], 7% (inactive). In experiment [8], the superoxide response (% of plate) was 92% (inactive). The aptamer binding inhibition in [9] is -1% (inactive). The values for the response in experiment [10] and in experiment [12] were 3.08% (inactive) and 1.91% (inactive), respectively. The binding (% of control) in experiment [13] is 96.8% (inactive). Also, in [14], the efflux inhibition (fraction of control) was -0.1 (inactive). The differentiation response in experiment [16] is 8.59% (inactive).
For `CS(=O)(=O)NCc1ccc(C(=O)NCc2ccccc2)cc1`, in experiment [1], the percent of DMSO control GFP is 98.4% (inactive). The GFP response vs DMSO in experiment [2] was 107% (inactive); in experiment [4], 127% (inactive). For the same compound, the percent response of DMSO control in experiment [3] was 100% (inactive). Further, the GFP response, % of DMSO in [5] was 123% (inactive). Further, in experiment [6], the double positive events is 55.6%. In addition, in [6], the vesicle binding response was 174% (inactive). The inhibition in [7] is -19% (inactive); in experiment [11], -12% (inactive); in [15], -5% (inactive). For the same compound, the superoxide response (% of plate) in experiment [8] was 105% (inactive). Moreover, the aptamer binding inhibition in experiment [9] was -8% (inactive). In addition, the results for the response in experiment [10] and in experiment [12] were -27.9% (inactive) and 4.07% (inactive), respectively. The binding (% of control) in experiment [13] is 98.7% (inactive). The efflux inhibition (fraction of control) in experiment [14] is -0.04 (inactive). Moreover, the differentiation response in [16] was -3.02% (inactive).

Values taken from PubChem BioAssay.
